Reference: PubChem BioAssay
Activity calls are given as the source filed them.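 Rule for the calls, unless noted: active = visually confirmed hit in the image check and inhibition above 20%; inconclusive = visually confirmed hit but inhibition not above 20%; inactive = no visual hit in the image check.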

System: not listed separately
Assay: endothelial E-selectin expression blockers – imaging, HUVEC, immunofluorescence, MLSMR starter and 10KST1 sets, primary screen (AID 487);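 for inhibition: signal is fraction of cell area covered by stained E-selectin grains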;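 for nuclei count: 100% = median nuclei count of all wells on the same plate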
Settings: HUVEC TNFalpha-induced E-selectin immunofluorescence imaging, at 2 µM; inhibition: stronger effect = higher value; nuclei count: measured here: cell number, toxicity

SMILES	inhibition	nuclei count [%]
CCOc1cccc(-c2nnc3n2N=C(c2cc(OC)ccc2OC)CS3)c1	-56.6% (inactive)	111
COc1ccc2ccccc2c1CN1CCCC(CO)C1 (stereo not given)	53% (inactive)	97.2
Cc1cc(NC(c2cccnc2)c2c(C)[nH]c3ccccc23)no1 (stereo not given)	-105% (inactive)	135
CC(NC(=O)c1ccc2c(c1)OCO2)C(c1cccs1)N1CCOCC1 (stereo not given)	-29.4% (inactive)	115
COCCn1nnnc1C(c1cc2ccc(OC)cc2[nH]c1=O)N1CCc2ccccc2C1 (stereo not given)	-43% (inactive)	95.9
O=C1c2ccccc2C(=O)N1CCN1CCCCC1	-58.5% (inactive)	117
COc1ccc(S(=O)(=O)Cc2ccc(C(=O)N3CCN(c4ccccc4)CC3)o2)cc1	-89.5% (inactive)	133
Cc1ccccc1C(=O)NC1CCN(Cc2nnnn2Cc2ccccc2)CC1	-36.5% (inactive)	111
O=C(O)Cn1cc(C(=O)c2ccco2)c2ccccc21	30.1% (inactive)	104
CCOc1ccc2oc(-c3ccccc3)c(C(=O)N3CCN(CCO)CC3)c2c1	-37.2% (inactive)	112
O=C(NC1CCCCC1)N(Cc1ccc(F)cc1)Cc1nc2ccccc2c(=O)[nH]1	-71.7% (inactive)	99
O=C(NC1CCCCCC1)C1CCCN(S(=O)(=O)c2cccs2)C1 (stereo not given)	-27.6% (inactive)	108
Cc1cc(C(=O)Nc2sc3c(c2C#N)CCCCC3)cs1	-7.5% (inactive)	100
CC(=O)Nc1ccc(S(=O)(=O)N(C2=NCC(C)S2)c2ccccc2)cc1 (stereo not given)	-9.1% (inactive)	109
CC(=O)N1CCN(S(=O)(=O)c2ccc(S(=O)(=O)NC3CC3)cc2)CC1	33.9% (inactive)	112
CN(C)S(=O)(=O)N1CCN(c2cccc(Cl)c2)CC1	-14.6% (inactive)	99.2
CCCC(=O)Nc1cc(-c2nnc(OC)c3ccccc23)ccc1N1CCOCC1	-14.8% (inactive)	112
CCOc1ccccc1-n1c(SCC(=O)NCc2ccco2)nnc1-c1ccncc1	6% (inactive)	85.8
CC(C)c1ccc(C(O)c2cnc(C(C)C)n2C)cc1 (stereo not given)	-93.9% (inactive)	106
Cc1cccc(N2CCN(Cc3c(C)n(C)n(-c4ccccc4)c3=O)CC2)c1C	-29.6% (inactive)	124

SMILES	inhibition	nuclei count [%]
Cc1ccc2c(c1)sc1ncc(NC(=O)c3ccccc3)c(=O)n12	-27.5% (inactive)	110
COc1ccc(CCNc2oc(-c3ccccc3OC)nc2C#N)cc1	-19.1% (inactive)	88.6
N#CCCN(Cc1cccnc1)C(=O)Nc1ccc(Cl)c(Cl)c1	-20.5% (inactive)	99.6
CC(=O)N1CCc2cc(S(=O)(=O)CCC(=O)Nc3cccc(F)c3)ccc21	-19.8% (inactive)	112
CC(=O)NCc1cccc(CNC(C)=O)n1	-92.7% (inactive)	101
CCOc1ccccc1-n1nnnc1SCC(=O)Nc1cc2oc3ccccc3c2cc1OC	-108% (inactive)	118
CC(=O)Nc1ccccc1OCc1nnc(-c2cccs2)o1	-266% (inactive)	104
O=C1c2ccccc2C(Nc2ccc(F)cc2F)N1CCN1CCOCC1 (stereo not given)	-46.2% (inactive)	124
CNc1ccc(C(O)(C(F)(F)F)C(F)(F)F)cc1C(O)(C(F)(F)F)C(F)(F)F	3.3% (inactive)	92.8
Cc1nnc(SC(=O)N2c3ccccc3Sc3ccccc32)s1	27.8% (inactive)	107
C=CCn1c(=O)c2ccccc2n2c(SC(C)C(=O)Nc3nc(-c4ccccc4)cs3)nnc12 (stereo not given)	-26% (inactive)	107
CC(=O)Nc1cc(NC(C)=O)cc(C(=O)OCC(=O)N2CC(C)OC(C)C2)c1 (stereo not given)	6.9% (inactive)	109
COc1ccc(C2CC(c3ccc(C)cc3)Nc3ncnn32)cc1 (stereo not given)	30.7% (inactive)	98.3
O=C(Nc1ccc2c(c1)OCCO2)NC1CCCCC1	-33.5% (inactive)	102
CCc1cccc(NC(=O)Cn2cc3c(n2)CCCC3)c1	-27.9% (inactive)	113
N#Cc1cnn(Cc2ccc(Cl)cc2)c1N	-28.9% (inactive)	91.4
O=C(NCCCNC1CCCCC1)c1ccc(/C=N/O)nc1	-97.6% (inactive)	108
CCCCOc1ccc(-c2ncc(C(=O)OCC)c(N)n2)cc1	-71.6% (inactive)	115
CCOP(=O)(c1ccc(N(C)C)cc1)C(O)c1c(Cl)cccc1Cl (stereo not given)	-64.5% (inactive)	96.2
Cc1c(NC(=O)c2nn(C)c(=O)c3ccccc23)c(=O)n(-c2ccccc2)n1C	-56.3% (inactive)	136

Molecular target: Voltage-gated potassium channel subunit beta-2 (Rattus norvegicus) (UniProt P62483)
Sequence (P62483 whole entry, looked up): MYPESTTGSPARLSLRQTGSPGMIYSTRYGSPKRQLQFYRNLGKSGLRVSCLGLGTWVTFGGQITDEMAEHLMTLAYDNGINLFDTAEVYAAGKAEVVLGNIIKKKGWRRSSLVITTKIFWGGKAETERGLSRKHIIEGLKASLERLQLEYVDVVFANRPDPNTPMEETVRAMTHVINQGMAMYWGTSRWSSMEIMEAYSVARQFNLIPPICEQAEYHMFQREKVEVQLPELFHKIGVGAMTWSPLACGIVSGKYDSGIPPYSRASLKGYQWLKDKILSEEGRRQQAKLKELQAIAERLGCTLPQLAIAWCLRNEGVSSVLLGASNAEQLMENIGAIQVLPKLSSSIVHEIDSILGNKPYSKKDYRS
Assay: inhibitors of rat Kvbeta2 reductase activity – biochemical, NADPH fluorescence, primary screen (AID 622;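 active = fluorescence slope higher than the sample average by over 3 SD, cut at about -0.22 in these data, passing the limit was not always enough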;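 note: slope of raw intensity against log time taken from 70 to 1610 s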)
Settings: recombinant KvBeta, 4-cyanobenzaldehyde reduction, at 10 µM, stronger effect = higher value

SMILES	fluorescence slope
CCOc1cccc(-c2nnc3n2N=C(c2cc(OC)ccc2OC)CS3)c1	-0.376 (inactive)
COc1ccc2ccccc2c1CN1CCCC(CO)C1 (stereo not given)	-0.422 (inactive)
Cc1cc(NC(c2cccnc2)c2c(C)[nH]c3ccccc23)no1 (stereo not given)	-0.596 (inactive)
CC(NC(=O)c1ccc2c(c1)OCO2)C(c1cccs1)N1CCOCC1 (stereo not given)	-0.618 (inactive)
COCCn1nnnc1C(c1cc2ccc(OC)cc2[nH]c1=O)N1CCc2ccccc2C1 (stereo not given)	-0.503 (inactive)
O=C1c2ccccc2C(=O)N1CCN1CCCCC1	-0.327 (inactive)
COc1ccc(S(=O)(=O)Cc2ccc(C(=O)N3CCN(c4ccccc4)CC3)o2)cc1	-0.44 (inactive)
Cc1ccccc1C(=O)NC1CCN(Cc2nnnn2Cc2ccccc2)CC1	-0.585 (inactive)
O=C(O)Cn1cc(C(=O)c2ccco2)c2ccccc21	-0.487 (inactive)
CCOc1ccc2oc(-c3ccccc3)c(C(=O)N3CCN(CCO)CC3)c2c1	-0.584 (inactive)
O=C(NC1CCCCC1)N(Cc1ccc(F)cc1)Cc1nc2ccccc2c(=O)[nH]1	-0.333 (inactive)
O=C(NC1CCCCCC1)C1CCCN(S(=O)(=O)c2cccs2)C1 (stereo not given)	-0.428 (inactive)
Cc1cc(C(=O)Nc2sc3c(c2C#N)CCCCC3)cs1	-0.581 (inactive)
CC(=O)Nc1ccc(S(=O)(=O)N(C2=NCC(C)S2)c2ccccc2)cc1 (stereo not given)	-0.496 (inactive)
CC(=O)N1CCN(S(=O)(=O)c2ccc(S(=O)(=O)NC3CC3)cc2)CC1	-0.444 (inactive)
CN(C)S(=O)(=O)N1CCN(c2cccc(Cl)c2)CC1	-0.514 (inactive)
CCCC(=O)Nc1cc(-c2nnc(OC)c3ccccc23)ccc1N1CCOCC1	-0.522 (inactive)
CCOc1ccccc1-n1c(SCC(=O)NCc2ccco2)nnc1-c1ccncc1	-0.405 (inactive)
CC(C)c1ccc(C(O)c2cnc(C(C)C)n2C)cc1 (stereo not given)	-0.552 (inactive)
Cc1cccc(N2CCN(Cc3c(C)n(C)n(-c4ccccc4)c3=O)CC2)c1C	-0.465 (inactive)

SMILES	fluorescence slope
Cc1ccc2c(c1)sc1ncc(NC(=O)c3ccccc3)c(=O)n12	-0.58 (inactive)
COc1ccc(CCNc2oc(-c3ccccc3OC)nc2C#N)cc1	-0.413 (inactive)
N#CCCN(Cc1cccnc1)C(=O)Nc1ccc(Cl)c(Cl)c1	-0.449 (inactive)
CC(=O)N1CCc2cc(S(=O)(=O)CCC(=O)Nc3cccc(F)c3)ccc21	-0.369 (inactive)
CC(=O)NCc1cccc(CNC(C)=O)n1	-0.432 (inactive)
CCOc1ccccc1-n1nnnc1SCC(=O)Nc1cc2oc3ccccc3c2cc1OC	-0.568 (inactive)
CC(=O)Nc1ccccc1OCc1nnc(-c2cccs2)o1	-0.612 (inactive)
O=C1c2ccccc2C(Nc2ccc(F)cc2F)N1CCN1CCOCC1 (stereo not given)	-0.416 (inactive)
CNc1ccc(C(O)(C(F)(F)F)C(F)(F)F)cc1C(O)(C(F)(F)F)C(F)(F)F	-0.616 (inactive)
Cc1nnc(SC(=O)N2c3ccccc3Sc3ccccc32)s1	-0.31 (inactive)
C=CCn1c(=O)c2ccccc2n2c(SC(C)C(=O)Nc3nc(-c4ccccc4)cs3)nnc12 (stereo not given)	-0.483 (inactive)
CC(=O)Nc1cc(NC(C)=O)cc(C(=O)OCC(=O)N2CC(C)OC(C)C2)c1 (stereo not given)	-0.299 (inactive)
COc1ccc(C2CC(c3ccc(C)cc3)Nc3ncnn32)cc1 (stereo not given)	-0.524 (inactive)
O=C(Nc1ccc2c(c1)OCCO2)NC1CCCCC1	-0.487 (inactive)
CCc1cccc(NC(=O)Cn2cc3c(n2)CCCC3)c1	-0.506 (inactive)
N#Cc1cnn(Cc2ccc(Cl)cc2)c1N	-0.466 (inactive)
O=C(NCCCNC1CCCCC1)c1ccc(/C=N/O)nc1	-0.62 (inactive)
CCCCOc1ccc(-c2ncc(C(=O)OCC)c(N)n2)cc1	-0.452 (inactive)
CCOP(=O)(c1ccc(N(C)C)cc1)C(O)c1c(Cl)cccc1Cl (stereo not given)	-0.521 (inactive)
Cc1c(NC(=O)c2nn(C)c(=O)c3ccccc23)c(=O)n(-c2ccccc2)n1C	-0.496 (inactive)
